# Measurements reported in PubChem BioAssay (Tox21).
# Results filed as inconclusive are left out. Entries that show only a call come without a potency. Activity calls are given as the source filed them. Unless noted, calls come from the whole dose curve; as a rule, active = well fitted curve in the direction sought with a large enough effect in the repeat runs; inconclusive = weak or mixed curves; inactive = no such curve, though single readings can be large; an effect the other way counts as inactive or inconclusive.
# Assays:
# [1] = biological target: Aryl hydrocarbon receptor (Homo sapiens) (UniProt P35869); assay: qHTS assay to identify small molecule that activate the aryl hydrocarbon receptor (AhR) signaling pathway (AID 743085); details: HepG2 AhR-luc (HG2L7.5c1), luciferase, 24 h; series mostly up to 70.3 µM; note: nearly all actives have a fitted effect of over 15% in size; note: potency is the fitted concentration of half-maximal effect;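 for activation: HG2L7.5c1 human HepG2 liver cells with stably integrated DRE-driven firefly reporter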
# Aryl hydrocarbon receptor (Homo sapiens), sequence (P35869 whole entry, looked up): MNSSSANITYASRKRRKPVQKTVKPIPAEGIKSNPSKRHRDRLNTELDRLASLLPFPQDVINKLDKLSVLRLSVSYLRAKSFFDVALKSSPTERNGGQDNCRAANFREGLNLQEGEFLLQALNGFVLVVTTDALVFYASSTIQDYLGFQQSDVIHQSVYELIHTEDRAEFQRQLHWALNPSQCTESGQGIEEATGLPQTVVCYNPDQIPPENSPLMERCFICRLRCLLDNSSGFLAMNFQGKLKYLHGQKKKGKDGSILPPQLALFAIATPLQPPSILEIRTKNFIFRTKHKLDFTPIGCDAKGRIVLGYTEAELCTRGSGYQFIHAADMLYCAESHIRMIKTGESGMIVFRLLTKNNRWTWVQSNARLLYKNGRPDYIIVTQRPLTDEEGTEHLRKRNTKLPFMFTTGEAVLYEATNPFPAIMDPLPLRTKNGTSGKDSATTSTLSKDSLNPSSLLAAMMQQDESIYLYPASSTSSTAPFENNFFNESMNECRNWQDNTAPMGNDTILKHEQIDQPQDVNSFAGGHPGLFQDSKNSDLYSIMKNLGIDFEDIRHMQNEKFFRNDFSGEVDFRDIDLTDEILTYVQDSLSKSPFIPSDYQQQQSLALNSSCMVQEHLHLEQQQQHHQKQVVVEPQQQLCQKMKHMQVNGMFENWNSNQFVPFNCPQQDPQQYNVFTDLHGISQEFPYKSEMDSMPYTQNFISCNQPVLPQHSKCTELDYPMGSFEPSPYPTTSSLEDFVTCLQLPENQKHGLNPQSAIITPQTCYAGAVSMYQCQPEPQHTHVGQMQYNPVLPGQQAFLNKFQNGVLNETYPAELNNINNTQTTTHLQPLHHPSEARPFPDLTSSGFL
# Method in brief: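 A multiplexed format paired cell viability (CellTiter-Fluor fluorescence) with AhR-dependent luciferase output (ONE-Glo luminescence) in the same wells of HepG2 DRE-luc cells after 24 h compound exposure at 37C.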
# [2] = qHTS assay to identify small molecule that activate the aryl hydrocarbon receptor (AhR) signaling pathway - cell viability counter screen (AID 743086); details: HepG2-AhR-luc viability, CellTiter-Fluor, 24 h; series mostly up to 70.3 µM;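 note: HepG2 liver cells carrying the AhR DRE luciferase reporter; nearly all actives have a fitted effect of over 45% in size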
# Method in brief: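 HepG2-AhR-luc (HG2L7.5c1) cells, 4000/well, treated 24 h at 37 C with compound; viability measured as CellTiter-Fluor fluorescence after 30 min in the same wells as the luciferase read.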
# [3] = biological target: Peroxisome proliferator-activated receptor gamma (Homo sapiens) (UniProt P37231); assay: qHTS assay to identify small molecule antagonists of the peroxisome proliferator-activated receptor gamma (PPARg) signaling pathway (AID 743191; calls by dose curve; note: nearly all actives have a fitted effect of over 30% in size); details: HEK293H PPARg-UAS-bla, beta-lactamase ratio, antagonist, 17 h; series mostly up to 62.6 µM
# Peroxisome proliferator-activated receptor gamma (Homo sapiens), sequence (P37231 whole entry, looked up): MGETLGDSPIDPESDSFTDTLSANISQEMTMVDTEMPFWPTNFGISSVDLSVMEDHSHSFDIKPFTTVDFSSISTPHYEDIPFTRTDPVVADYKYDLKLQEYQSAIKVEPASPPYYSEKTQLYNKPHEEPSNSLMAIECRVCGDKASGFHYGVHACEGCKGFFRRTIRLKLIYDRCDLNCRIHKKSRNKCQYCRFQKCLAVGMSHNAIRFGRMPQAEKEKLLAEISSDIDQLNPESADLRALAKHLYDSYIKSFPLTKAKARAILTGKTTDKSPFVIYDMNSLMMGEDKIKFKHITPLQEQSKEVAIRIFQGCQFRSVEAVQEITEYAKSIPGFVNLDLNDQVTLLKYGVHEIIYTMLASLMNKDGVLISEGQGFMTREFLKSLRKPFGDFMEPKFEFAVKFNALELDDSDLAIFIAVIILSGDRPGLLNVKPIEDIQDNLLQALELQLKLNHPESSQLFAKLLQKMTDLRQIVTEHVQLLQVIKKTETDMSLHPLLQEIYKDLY
# Method in brief: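 GeneBLAzer PPARg UAS-bla HEK293H cells, 5 h post-plating, exposed to compounds 17 h at 37C. LiveBLAzer B/G FRET substrate added for 1 h at room temperature; beta-lactamase reporter read by fluorescence intensity.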
# [4] = qHTS assay for small molecule agonists of the antioxidant response element (ARE) signaling pathway (AID 743202; active = well fitted activation curve with a large enough effect in the signal ratio in the repeat runs, not every such curve was filed as active; the % refers to the signal ratio); details: HepG2 ARE-bla reporter, beta-lactamase FRET, 16 h; series mostly up to 73.3 µM
# Method in brief: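 ARE-bla HepG2 cells (beta-lactamase reporter under the antioxidant response element), plated 5 hours, then exposed to compounds 16 hours at 37 C. LiveBLAzer B/G FRET substrate added for 2 hours at room temperature; fluorescence intensity read.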
# [5] = qHTS assay for small molecule agonists of the antioxidant response element (ARE) signaling pathway - cell viability counter screen (AID 743203; calls by dose curve; note: nearly all actives have a fitted effect of over 55% in size); details: ARE-bla HepG2 viability, CellTiter-Glo luminescence, 16 h; series mostly up to 73.3 µM
# Method in brief: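 HepG2 cells carrying ARE-driven beta-lactamase; 2,000 cells/well; 5 hrs plating; compound pinned from DMSO; 16 hrs 37C/5% CO2; CellTiter-Glo added; 30 min RT; luminescence.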
# [6] = qHTS assay for small molecule activators of the heat shock response signaling pathway - cell viability counter screen (AID 743209); details: HSE-bla HeLa viability, CellTiter-Glo luminescence, 5 h; series mostly up to 62.6 µM; note: nearly all actives have a fitted effect of over 50% in size
# Method in brief: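 Luminescence from CellTiter-Glo, added after the beta-lactamase FRET read, gave the viability signal. Cells were HSE-bla HeLa treated with DMSO-dissolved compounds for 5 h at 37 C following overnight plating.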
# [7] = qHTS assay for small molecule activators of the heat shock response signaling pathway (AID 743210; active = well fitted activation curve with a large enough effect in the signal ratio in the repeat runs, with a control signal flat, not every such curve was filed as active; the % refers to the signal ratio); details: HeLa HSE-bla reporter, beta-lactamase ratio, 5 h; series mostly up to 62.6 µM
# Method in brief: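 HSE-bla HeLa cells (beta-lactamase reporter under heat shock response elements), plated overnight, then exposed to compounds 5 h at 37 C; LiveBLAzer B/G FRET substrate added, 2.5 h at room temperature, fluorescence intensity read.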
# [8] = qHTS assay to identify small molecule agonists of the peroxisome proliferator-activated receptor delta (PPARd) signaling pathway - cell viability counter screen (AID 743211); details: PPARd-bla HEK293H viability, CellTiter-Glo luminescence, 17 h; series mostly up to 62.6 µM; note: nearly all actives have a fitted effect of over 55% in size
# Method in brief: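 Tox21 library compounds, delivered in DMSO, were incubated 17 h with PPARd-bla HEK293H cells; cytotoxicity was taken from CellTiter-Glo luminescence read 30 min after reagent addition.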
# [9] = qHTS assay to identify small molecule antagonists of the peroxisome proliferator-activated receptor gamma (PPARg) signaling pathway - cell viability counter screen (AID 743194); details: PPARg-bla HEK293H viability, CellTiter-Glo luminescence, 17 h; Potency: co-treated with 50 nM rosiglitazone; series mostly up to 62.6 µM; note: nearly all actives have a fitted effect of over 55% in size
# Method in brief: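 Cytotoxicity counter screen in PPARg-bla HEK293H cells, same wells as reporter assay. Compounds plus 50 nM rosiglitazone (final) for 17 h at 37 C, then viability read by CellTiter-Glo luminescence.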
# [10] = biological target: Peroxisome proliferator-activated receptor gamma (Homo sapiens) (UniProt P37231); assay: qHTS assay to identify small molecule agonists of the peroxisome proliferator-activated receptor gamma (PPARg) signaling pathway (AID 743094; active = well fitted activation curve with a large enough effect in the signal ratio in the repeat runs, not every such curve was filed as active; the % refers to the signal ratio); details: HEK293H PPARg-UAS-bla, beta-lactamase FRET ratio, 17 h; series mostly up to 57 µM
# Method in brief: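 Beta-lactamase FRET fluorescence was the read-out after a 1 h room-temperature substrate step, following 17 h compound treatment at 37C of HEK293H cells expressing a UAS-driven bla reporter responsive to PPARg.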
SMILES,Potency [1],Potency [2],Potency [3],Potency [4],Potency [5],Potency [6],Potency [7],Potency [8],Potency [9],outcome [10]
CC(C)N(Cc1ccccc1)C(=O)C(C)(C)C,inactive,inactive,inactive,inactive,inactive,inactive,inactive,inactive,–,–
CC(=O)CN(CC(C)=O)N=O,inactive,inactive,inactive,inactive,inactive,inactive,inactive,inactive,inactive,–
OCC(Cl)CCl (centres undefined),inactive,inactive,inactive,inactive,inactive,–,–,inactive,inactive,–
COC(=O)c1ccccc1CS(=O)(=O)NC(=O)Nc1nc(OC)cc(OC)n1,inactive,inactive,inactive,inactive,inactive,inactive,inactive,inactive,inactive,–
BrCC1CO1 (centres undefined),inactive,inactive,inactive,inactive,inactive,inactive,inactive,inactive,inactive,–
CON(C)C(=O)Nc1ccc(Br)c(Cl)c1,30.6 µM (active),inactive,–,inactive,inactive,inactive,–,inactive,–,inactive
